Bioassay records as filed in PubChem.
IEC-6 tox: kills IEC-6 intestinal cells in KLF5 counter-screen; IEC-6 cytotoxicity, luminescence viability; inhibition, % at 5 µM; 290,000 tested, 0.78% active; AID 1825; in the data active = inhibition above about 22%
BaF3 tox: parental Ba/F3 viability inhibition as JAK2V617F counter-screen | CellTiter-Glo ATP luminescence | inhibition, % at 5.6 µM | 220,000 tested, 1.1% active | AID 1486;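 active = inhibition above a per-campaign cutoff, the mean inhibition of all tested compounds plus 3 SD, cut at about 27% in these data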
KLF5 inhibitor: suppresses KLF5 promoter-driven expression. inhibition, % at 5 µM. DLD-1 KLF5 promoter-luciferase reporter, luminescence. 290,000 tested, 0.23% active. AID 1700;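 active = inhibition above a per-plate limit of that plate's mean compound inhibition plus 3 SD, cut at about 60% in these data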;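 note: higher means less KLF5 promoter-driven luciferase light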
Ba/F3 V617F tox: reduce viability of Ba/F3 cells dependent on JAK2V617F; Ba/F3 EpoR-JAK2V617F viability, ATP luminescence; inhibition, % at 5.6 µM; 220,000 tested, 1.1% active; AID 1446;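 active = inhibition above the campaign mean plus 3 SD over all tested compounds, cut at about 24% in these data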;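 note: cytokine-independent growth of Ba/F3 cells driven by EpoR plus mutant JAK2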
APP 5UTR inh: APP translation inhibition. AID 1285. 190,000 tested, 0.82% active. SH-SY5Y APP 5'UTR-luciferase reporter, luminescence. inhibition, % at 2 µM;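 active = inhibition above a set limit, derived from the sample mean plus 3 SD, cut at about 45% in these data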
Each line names hits and unclear results; the compound was inactive in the other large screens. Rows were chosen to be rich in hits. Some 1.9% of all compounds tested hit in one or more screens of this group.

CCOc1ccc(NC(=S)Nc2ccc(OC(F)(F)F)cc2)cc1	BaF3 tox 50.7, Ba/F3 V617F tox 62.9 (no result: APP 5UTR inh)
Cc1cc(C)cc(NC(=S)N=Nc2c(O)n(C)c3ccc(S(=O)(=O)N4CCOCC4)cc23)c1	none
Clc1ccc2nc(-c3ccccn3)c(Nc3ccc4c(c3)OCO4)n2c1	APP 5UTR inh 45.8
CCN(c1ccccc1)S(=O)(=O)c1ccc(OC)c(NC(=O)CN(C)C)c1	BaF3 tox 33
COc1ccc(-c2coc3cc4oc(=O)c5ccccc5c4cc23)cc1F	APP 5UTR inh 95.8
COc1ccc(C)cc1N(CC(=O)N1CCOCC1)S(C)(=O)=O	none (no result: BaF3 tox, Ba/F3 V617F tox, APP 5UTR inh)
CC(=O)NCc1nc2ccccc2n1Cc1ccccc1C	none
COc1ccc2c(c1)c(/C=N/Nc1nc3ccccc3[nH]1)c(C)n2C	BaF3 tox 53 (no result: APP 5UTR inh)
O=C(c1c(F)c(F)c(F)c(F)c1F)N(Cc1ccccc1)Cc1ccccc1	none
Cc1ccc(S(=O)(=O)CCC(=O)Nc2cccc(Cl)c2)cc1	none (no result: BaF3 tox, Ba/F3 V617F tox, APP 5UTR inh)
O=c1cc(-c2c(F)c(F)c(F)c(F)c2F)oc2c(F)c(F)c(F)c(F)c12	APP 5UTR inh 96.8
O=C(CNS(=O)(=O)c1ccccc1)Nc1ccc(C(F)(F)F)cc1	APP 5UTR inh 68
CN1/C(=C/C(=S)NC(=O)C2(C)CC2(Cl)Cl)C(C)(C)c2ccccc21 (centres undefined)	BaF3 tox 58
O=C(OCCN1C(=O)c2cccc3c(N4CCOCC4)ccc(c23)C1=O)c1ccc(Cl)cc1	APP 5UTR inh 50
O=c1c2cccc3c2c(nn1CN1CCOCC1)-c1ccccc1-3	BaF3 tox 28
CCC/C(O)=C1\C(=O)CC(C)(C)CC1=Nc1ccc(OC)cc1OC	APP 5UTR inh 86
CCN(CC)S(=O)(=O)c1ccc2c(c1)nc(SCn1nnc3ccccc3c1=O)n2CC	APP 5UTR inh 92
O=C(/C=C1\NC2(CCCC2)Cc2ccccc21)C(=O)N/N=C/c1ccccc1O	APP 5UTR inh 67
COc1ccc(-c2nnc(SCC(=O)Nc3ccc(Cl)cc3)n2C)cc1	none
O=C(c1ccco1)N1N=C(c2ccc(Br)cc2)CC1(O)C(F)(F)F (centres undefined)	BaF3 tox 73.9
COc1ccccc1C(=O)N=Nc1c(O)[nH]c2ccc([N+](=O)[O-])cc12	Ba/F3 V617F tox 60
CC[n+]1c(C)n(C)c2cc(S(=O)(=O)N(C)C)ccc21	none
Brc1ccc2oc(-c3ccn[nH]3)cc2c1	none (no result: APP 5UTR inh)
CCSc1ccccc1C(=O)Nc1nc2ccccc2c(=O)[nH]1	none
O=C(Nc1ccc([N+](=O)[O-])cc1)c1ccc(Cn2cc([N+](=O)[O-])cn2)cc1	BaF3 tox 46, Ba/F3 V617F tox 46
Nc1ccn(Cc2cccc(F)c2)n1	none
CN1/C(=C\C(=O)CSc2nnc(N)s2)C(C)(C)c2ccccc21	none
Cc1ccc2nc(-c3ccccc3O)c(Nc3ccc4c(c3)OCCO4)n2c1	none
Cn1cccc1C(=O)NC(=O)CSc1nnc(C2CC2)n1-c1ccccc1	none
CC(=O)/C=C/c1ccccc1O	none
Oc1ccc(N=Nc2ccc(Br)cc2)c(O)c1	IEC-6 tox 29 (no result: APP 5UTR inh)
Cc1ccc(C#CC[N+]2(CC#Cc3ccc(C)cc3)CCCCC2)cc1	BaF3 tox 77.7, Ba/F3 V617F tox 95.8
CC1=CC(C)(C)Nc2ccc(OC(=O)c3cccnc3)cc21	BaF3 tox 90, Ba/F3 V617F tox 41
NC(=S)Nn1c(-c2ccccc2)nc2ccccc2c1=O	none
Cc1c(NC(=O)CSc2nnc3c4ccccc4n(CCc4ccccc4)c3n2)c(=O)n(-c2ccccc2)n1C	IEC-6 tox 60
Cc1cc(C)nc(NC(=O)c2ccccc2O)n1	none (no result: BaF3 tox, Ba/F3 V617F tox, APP 5UTR inh)
Cc1ccc(C)c(NC(=O)NNC(=O)c2cc3ccccc3cc2O)c1	none (no result: BaF3 tox, Ba/F3 V617F tox, APP 5UTR inh)
COC(=O)c1ccccc1NC(=O)CSc1nc(-c2ccco2)cc(C(F)(F)F)n1	APP 5UTR inh 73
CSCCC(NC(=O)c1ccccc1)C(=O)NCCc1ccccc1 (centres undefined)	none (no result: BaF3 tox, Ba/F3 V617F tox, APP 5UTR inh)
O=C(c1ccc(F)cc1)N(C(=O)c1ccc(F)cc1)c1ncccn1	APP 5UTR inh 70.7
Cc1oc(C(=O)Nc2ccc(O)cc2)cc1COc1ccccc1	BaF3 tox 37
C/C(=N\NC(=O)COc1ccccc1-c1ccccc1)c1ccccn1	APP 5UTR inh 62.0
CCCCn1c(/C=C/c2ccco2)nc2ccccc21	none
COc1ccc(CC(=O)Nc2cccc3c2CCCC3)cc1	none (no result: BaF3 tox, Ba/F3 V617F tox, APP 5UTR inh)
CC(C)C[C@H](NC(=O)NC(C)C)C(=O)O	none
COC(=O)c1[nH]c2c(c1C)C(=O)CC(c1cc(OC)ccc1OC)C2 (centres undefined)	none
CCOc1ccc(N(C)S(=O)(=O)c2ccc(-c3ccc(=O)[nH]n3)s2)cc1	none (no result: BaF3 tox, Ba/F3 V617F tox, APP 5UTR inh)
Oc1ccc(/C=N/Nc2nc(N3CCCCCC3)nc(N3CCCCCC3)n2)c(O)c1	BaF3 tox 34, Ba/F3 V617F tox 47
